# Screens as filed in PubChem.
# Compounds with a hit are over-represented: about 4.8% of the library has one in this group of screens.
# HepG2 viability: qHTS for Inhibitors of TGF-b: Cytotox Counterscreen | HepG2 CAGA-GFP viability, ATP luminescence, 18 h | AID 588856, 2011 | 410,000 compounds, 0.76% hits | Potency, µM (highest dose often 46.1 µM), for inactives: at the highest dose activity change, negative = cytotoxicity, most hits filed as cytotoxic; note: potency is the fitted concentration of half-maximal effect
#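 CellTiter-Glo luminescence gave cytotoxicity after 18 hours at 37 degrees C. The cells were HepG2 CAGA-GFP in 1% FBS DMEM, stimulated with 500 pg/mL TGF-beta after compound addition. %Activity was normalised to no-cell wells (complete cell-killing) and DMSO (no toxicity), and curves were fitted and classified.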
# S2 tox: Viability Counterscreen for Primary qHTS for Inhibitors of ATXN expression. S2 cells (HEK-293 line with an ATXN2-luciferase reporter) viability, CellTiter-Fluor protease fluorescence, 24 h. Potency, µM (titrated, usually from 56.7 µM), actives largely listed as cytotoxic. 400,000 compounds, 0.49% hits; note: potency is the fitted concentration of half-maximal effect; nearly all actives have a fitted effect of over 40% in size
# TGFb SMAD3 inh: qHTS for Inhibitors of TGF-b; 410,000 compounds, 1.2% hits; Potency, µM (titrated, usually from 46.1 µM), for inactives: top-dose activity, negative = inhibition, actives largely listed as inhibitors; AID 588855, 2011; HepG2 CAGA-GFP TGF-b/SMAD3 reporter, GFP fluorescence, 18 h; TGF-beta stimulated, 500 pg/mL final; note: potency is the fitted concentration of half-maximal effect; % is set by controls: 0 for no effect and ±100 for the full control effect; nearly all actives have a fitted effect of over 65% in size
#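 First, reporter cells (HEPG2 CAGA-GFP) rested 2 h at 37 degrees C. Next, compounds were pinned in and TGF-beta added to 500 pg/mL final. After 18 h, GFP was imaged per cell and summed per well.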
# DRD3 agonist: qHTS of D3 Dopamine Receptor Agonist: qHTS; D(3) dopamine receptor (Homo sapiens), P35462; 410,000 compounds, 0.58% hits; max activation, %; D3R DiscoveRx beta-arrestin cells, luminescence, 90 min; in the data active = max activation above about 30%; note: 0% is about no effect
# Target sequence (P35462 whole entry, looked up): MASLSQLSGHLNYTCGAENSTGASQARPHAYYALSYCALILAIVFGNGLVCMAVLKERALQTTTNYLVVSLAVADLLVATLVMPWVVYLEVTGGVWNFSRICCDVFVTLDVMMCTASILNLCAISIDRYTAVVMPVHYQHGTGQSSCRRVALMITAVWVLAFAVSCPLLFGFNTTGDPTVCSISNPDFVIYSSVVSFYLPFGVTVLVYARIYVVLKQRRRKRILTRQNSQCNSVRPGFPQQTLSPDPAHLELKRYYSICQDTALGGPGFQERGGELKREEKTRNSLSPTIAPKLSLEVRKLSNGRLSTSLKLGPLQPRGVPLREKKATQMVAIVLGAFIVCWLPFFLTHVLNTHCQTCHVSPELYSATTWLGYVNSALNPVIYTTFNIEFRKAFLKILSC
#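 Agonist-mode cell screen: cells plated at 1500/well and incubated overnight at 37 °C, then exposed to library compounds for 90 min at 37 °C. Detection reagent was added for 30–60 min at room temperature, and luminescence was read.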
# ATXN2 expr inh: Primary qHTS for Inhibitors of ATXN expression | HEK-293 ATXN2-luciferase reporter, luminescence, 24 h | Potency, µM (doses to about 57 µM), for the others: top-dose activity change, negative = inhibition, hits mostly inhibitors | 360,000 compounds, 0.72% hits | AID 1745845, 2022; note: potency is the fitted concentration of half-maximal effect; % is set by controls: 0 for no effect and ±100 for the full control effect; nearly all actives have a fitted effect of over 55% in size
#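 ATXN2-luciferase reporter cells (luciferase flanked by upstream and downstream ATXN2 gene portions) were treated 24 h at 37 °C with compounds at up to 57 uM. SteadyGlo luminescence gave expression; GF-AFC fluorescence gave viability.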
# D3 antag: qHTS of D3 Dopamine Receptor Antagonist: qHTS. 360,000 compounds, 2.5% hits. max response, negative = inhibition, %. D3R cells, DiscoveRx beta-arrestin luminescence, antagonist mode; stronger effect = lower value. D(3) dopamine receptor (Homo sapiens), P35462; in the data active = max response below about -50%; inconclusive = no clear call, values can overlap the other calls; note: % is set by controls: 0 for no effect and ±100 for the full control effect
#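 Cells expressing the human receptor were seeded at 1500 cells/well, incubated overnight at 37 degrees C in 5% CO2, then exposed to library compounds with dopamine controls for 90 minutes at 37 degrees C before luminescent detection.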
# * = called active by the depositor; i = inactive; ? = inconclusive; / = no result given. Unless noted, calls come from the whole dose curve; as a rule, active = well fitted curve in the direction sought with a large enough effect; inconclusive = small, poorly fitted or top-dose-only effect, or another doubt; inactive = no such curve, though single readings can be large; an effect the other way counts as inactive or inconclusive.
SMILES,HepG2 viability,S2 tox,TGFb SMAD3 inh,DRD3 agonist,ATXN2 expr inh,D3 antag
Cc1ccccc1C(C(=O)NC1CCCCC1)N(C(=O)Cn1ccnc1C)c1cccc(F)c1 (configuration not stated),/,/,/,/,19%,/
Cc1ncc(CO)c2c1Oc1nc(-c3ccccc3)nc(SCC(=O)N3CCCCC3)c1C2,-12%,14µM*,-8%,10,-39%,49
COc1cc(/C=C2\NC(=S)N(C)C2=O)ccc1O,-1%,?,25%,4,0%,0
CN(Cc1ccccc1)c1cc2c(c3c1ccn3C)C1CCC2C1 (configuration not stated),-31%,i,-7%,6,-19%,-12
CN1CCC(NC(=O)C2(C)CCN2Cc2ccc3ccccc3c2)CC1 (configuration not stated),-2%,i,-2%,-7,14%,11
CCOc1ccc(NCc2cccn2-c2nnc(N3CCC(C(=O)NCCCN4CC(C)CC(C)C4)CC3)s2)cc1 (configuration not stated),-87%,?,?,-13,32µM*,0
Cn1c(Cl)c(/C=N/OC(=O)c2ccc(Cl)cc2)c2ccccc21,-8%,i,24%,-7,6%,-69*
O=C(Nc1cc(Cl)cc(Cl)c1)c1ccc(F)c(S(=O)(=O)N2CCCC2)c1,-32%,/,?,-2,/,/
O=C1CC(c2cc(F)cc(F)c2)c2cc3c(cc2N1)OCO3 (configuration not stated),-25%,i,1%,17,-21%,/
COc1ccccc1N1CCN(C(=O)COc2cc(C)ccc2C)CC1,-19%,i,-2%,-9,-6%,?
O=C(/C=C/c1ccccc1)NC(=S)NNC(=O)c1cnccn1,18%,?,-22%,-4,14µM*,-26
C=CCC[C@@H](Cc1ccc(F)cc1)C(=O)OC[C@@H]1CCCN1C(=O)[C@H](CC=C)CC(=O)N[C@H](CO)Cc1ccccc1,-109%,/,11µM*,6,?,29
COc1cc(NC(C)=O)ccc1NC(=O)c1cc2ccccc2o1,4%,i,5%,6,/,8
COc1ccccc1CN1CCOc2ccc(CN3CCC(Oc4cccnc4)CC3)cc2C1,/,i,/,/,/,/
CCCC(=O)OCCNc1cc(SCCC(=O)OC)c2nonc2c1[N+](=O)[O-],-61%,i,?,-1,-22%,3
